Measurements reported in PubChem BioAssay (NCI).
This is part of a sample that, as a whole, favours compounds with a hit. Of some 83,000 tested, about 20% had one in any assay.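 Testing used 96-well plates and a 48-hour single-concentration exposure. Example: -40 means 40% of the starting cells died.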 Values without a mark were called inactive. Activity calls are given as the source filed them. The calls were made as follows: active = growth percent below 10; inactive = the rest.

Assays:
Assay in all cases: NCI-60 one-dose screen, 48 h (100 = growth as untreated, 0 = no growth, -100 = all killed)
Conditions in all cases: 10 µM unless noted
[1] = test system: NCI-H23 lung
[2] = test system: NCI-H226 lung
[3] = test system: NCI-H322M lung
[4] = test system: HOP-62 NSCLC
[5] = test system: NCI-H460 lung
[6] = test system: HOP-92 NSCLC
[7] = test system: NCI-H522 lung
[8] = test system: A549/ATCC NSCLC
[9] = test system: 786-0 renal
[10] = test system: COLO 205 colon

**Q.** With O=C(Cc1ccccc1)Nc1nnc(NC2CCN(c3nnc(NC(=O)Cc4ccccc4)s3)CC2)s1 as the molecule, how does the growth [1] read?
**A.** 96.1%

**Q.** And the growth [2]?
**A.** 98.7%

**Q.** And the growth [3]?
**A.** 35.3%

**Q.** And the growth [4]?
**A.** 75.9%

**Q.** And the growth [5]?
**A.** 93.3%

**Q.** What about the growth [6] of the same molecule?
**A.** 94.5%

**Q.** And the growth [7]?
**A.** 72.5%

**Q.** And the growth [8]?
**A.** 34.4%

**Q.** And the growth [9]?
**A.** 89%

**Q.** What about the growth [10] of the same molecule?
**A.** 90.1%

**Q.** Which results are given for Cc1ccc(-[n+]2c3cc(N)c(C)cc3nc3cc(C)c(Nc4ccccc4)cc32)cc1?
**A.** growth [1]: -74.4% (active); growth [2]: -67% (active); growth [3]: -53.1% (active); growth [4]: -64.9% (active); growth [5]: -48.2% (active); growth [6]: -60.5% (active); growth [7]: -48.8% (active); growth [8]: -18.9% (active); growth [9]: -93% (active); growth [10]: -94.9% (active)

**Q.** Which results are given for Clc1ccc(C(Cn2ccnc2)OCc2ccsc2Cl)c(Cl)c1 (stereo not given)?
**A.** growth [1]: 37.9%; growth [2]: 63%; growth [3]: 88.2%; growth [4]: 73.6%; growth [5]: 57.7%; growth [6]: 28.7%; growth [7]: 35.1%; growth [8]: 56.1%; growth [9]: 55.6%; growth [10]: 62.9%

**Q.** For CC(N)C(Cc1ccc(Cl)cc1)c1ccc(Cl)cc1 (stereo not given), which growth [1] is on record?
**A.** 92.8%

**Q.** And the growth [2]?
**A.** 88.2%

**Q.** What about the growth [3] of the same molecule?
**A.** 83.4%

**Q.** What about the growth [4] of the same molecule?
**A.** 56%

**Q.** And the growth [5]?
**A.** 66%

**Q.** What about the growth [6] of the same molecule?
**A.** 21.5%

**Q.** What about the growth [7] of the same molecule?
**A.** -18.1% (active)

**Q.** And the growth [8]?
**A.** 42.1%

**Q.** What about the growth [9] of the same molecule?
**A.** 57.1%

**Q.** What about the growth [10] of the same molecule?
**A.** -81.2% (active)

**Q.** Which results are given for COc1ccc(C2CC(=O)c3c(O)c(OC)c(OC)c(OC)c3O2)c(O)c1 (stereo not given)?
**A.** growth [1]: 27.5%; growth [2]: 66.8%; growth [3]: 51.4%; growth [4]: 64.9%; growth [5]: 9.27% (active); growth [6]: 77.9%; growth [7]: 12%; growth [8]: 28.1%; growth [9]: 47.2%; growth [10]: 57.3%

**Q.** Cc1cc(Nc2ncnc3ccc(NC4=NC(C)(C)CO4)cc23)ccc1Oc1ccn2ncnc2c1 was tested. Which growth [1] did it give?
**A.** 35.6%

**Q.** What about the growth [2] of the same molecule?
**A.** 47%

**Q.** What about the growth [3] of the same molecule?
**A.** 5.34% (active)

**Q.** What about the growth [4] of the same molecule?
**A.** 22.3%

**Q.** And the growth [5]?
**A.** 26.9%

**Q.** And the growth [6]?
**A.** 9.05% (active)

**Q.** What about the growth [7] of the same molecule?
**A.** 6.43% (active)

**Q.** What about the growth [8] of the same molecule?
**A.** 20.7%

**Q.** And the growth [9]?
**A.** 29.7%

**Q.** And the growth [10]?
**A.** -60.7% (active)

**Q.** What does the source list for CCN(CC)CCCC(C)Nc1cc(-c2ccc(C(F)(F)F)cc2)c(C#N)c2nc3ccccc3n12 (stereo not given)?
**A.** growth [1]: 18.6%; growth [2]: -39.6% (active); growth [3]: 38.9%; growth [4]: 6.94% (active); growth [5]: -18.8% (active); growth [6]: 68.8%; growth [7]: 13.1%; growth [8]: 17.1%; growth [9]: -83.3% (active); growth [10]: -44.6% (active)

**Q.** How did the growth [1] turn out when N#Cc1c(-c2ccc(Cl)cc2)csc1NC(=O)Nc1cccc(C(F)(F)F)c1 was run?
**A.** -8.85% (active)

**Q.** And the growth [2]?
**A.** 17.6%

**Q.** What about the growth [3] of the same molecule?
**A.** 31.5%

**Q.** What about the growth [4] of the same molecule?
**A.** 18.4%

**Q.** What about the growth [5] of the same molecule?
**A.** 5.61% (active)

**Q.** And the growth [6]?
**A.** -4.85% (active)

**Q.** And the growth [7]?
**A.** -9.41% (active)

**Q.** And the growth [8]?
**A.** 11.4%

**Q.** What about the growth [9] of the same molecule?
**A.** 22.9%

**Q.** And the growth [10]?
**A.** -0.881% (active)

**Q.** CC(=O)Oc1ccccc1C(=O)N=C1[Se]CCN1C(=O)c1ccccc1OC(C)=O was tested. Which growth [1] did it give?
**A.** 0.294% (active)

**Q.** What about the growth [2] of the same molecule?
**A.** -48.4% (active)

**Q.** And the growth [3]?
**A.** -21.7% (active)

**Q.** And the growth [4]?
**A.** -48.1% (active)

**Q.** What about the growth [5] of the same molecule?
**A.** -7.43% (active)

**Q.** What about the growth [6] of the same molecule?
**A.** -72.4% (active)

**Q.** What about the growth [7] of the same molecule?
**A.** -6.48% (active)

**Q.** And the growth [8]?
**A.** -52.6% (active)

**Q.** And the growth [9]?
**A.** -95.8% (active)

**Q.** And the growth [10]?
**A.** -26.9% (active)

**Q.** With COc1ccc(-c2ccc3c(N4CCOC[C@@H]4C)nc(N4CCOC[C@@H]4C)nc3n2)cc1CO as the molecule, how does the growth [1] read?
**A.** 20.3%

**Q.** And the growth [2]?
**A.** -9.74% (active)

**Q.** And the growth [3]?
**A.** -5.27% (active)

**Q.** And the growth [4]?
**A.** -12.9% (active)

**Q.** And the growth [5]?
**A.** 8.4% (active)

**Q.** And the growth [6]?
**A.** -21.1% (active)

**Q.** What about the growth [7] of the same molecule?
**A.** 8.31% (active)

**Q.** What about the growth [8] of the same molecule?
**A.** -12.6% (active)

**Q.** What about the growth [9] of the same molecule?
**A.** 2.33% (active)

**Q.** And the growth [10]?
**A.** -14.1% (active)

**Q.** What does the source list for CCCCCCCC(=O)SCC/C=C/[C@@H]1CC(=O)NCc2cccc(n2)C2=N[C@@](C)(CS2)C(=O)N[C@@H](C(C)C)C(=O)N1?
**A.** growth [1]: 41.7%; growth [2]: 68.9%; growth [3]: 15.6%; growth [4]: 12.3%; growth [5]: 20%; growth [6]: 38%; growth [7]: -1.71% (active); growth [8]: 15.4%; growth [9]: 54%; growth [10]: -41.6% (active)

**Q.** What does the source list for COc1c(OCCCN2CCOCC2)ccc2c3n(c(=NC(=O)c4cnc(N)nc4)nc12)CCN3?
**A.** growth [1]: 20.6%; growth [2]: 23.7%; growth [3]: -12.6% (active); growth [4]: 12.4%; growth [5]: 9.88% (active); growth [6]: -14.6% (active); growth [7]: 9.59% (active); growth [8]: -5.58% (active); growth [9]: -4.92% (active); growth [10]: -18.6% (active)

**Q.** For O=C(Nc1nc2cccc(-c3ccc(CN4CCS(=O)(=O)CC4)cc3)n2n1)C1CC1, which growth [1] is on record?
**A.** 65.2%

**Q.** What about the growth [2] of the same molecule?
**A.** 55.9%

**Q.** And the growth [3]?
**A.** 87.6%

**Q.** What about the growth [4] of the same molecule?
**A.** 57.3%

**Q.** And the growth [5]?
**A.** 5.79% (active)

**Q.** What about the growth [6] of the same molecule?
**A.** 96.3%

**Q.** What about the growth [7] of the same molecule?
**A.** 6.67% (active)

**Q.** And the growth [8]?
**A.** 60.1%

**Q.** And the growth [9]?
**A.** 85.5%

**Q.** And the growth [10]?
**A.** 59.5%
